According to PubChem BioAssay (NCATS):
Results filed as inconclusive are left out. Calls of active or inactive are those of the source. Unless noted, calls come from the whole dose curve.

Experiments:
[1] = molecular target: Androgen receptor (Homo sapiens) (UniProt P10275); assay: qHTS assay for small molecule antagonists of androgen receptor signaling (AID 588516; active = well fitted curve in the direction sought with a large enough effect in the signal ratio, with a control signal flat, not every such curve was filed as active; the % refers to the signal ratio; note: % is set by controls: 0 for no effect and ±100 for the full control effect)
How it was run: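 Cells were plated and incubated 5 h, compounds added in titration, then R1881 (10 nM final) as agonist. After 16 h at 37 C, CCF4 substrate was loaded for 2 h at room temperature and fluorescence measured.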

[2] = molecular target: Bile acid receptor (Homo sapiens) (UniProt Q96RI1); assay: qHTS assay for small molecule antagonists of farnesoid X receptor signaling (AID 588526); note: % is set by controls: 0 for no effect and ±100 for the full control effect
How it was run: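 Beta-lactamase reporter antagonist mode: HEK293T FXR-UAS-bla cells, titrated compound, CDCA stimulation, 16 h 37 C, CCF4 dye 2 h RT. Data normalized to CDCA 50 uM and DMSO; Hill-fit IC50.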

[3] = molecular target: Peroxisome proliferator-activated receptor gamma (Homo sapiens) (UniProt P37231); assay: qHTS assay for small molecule agonists of peroxisome proliferator-activated receptor gamma signaling (AID 588536; active = well fitted curve in the direction sought with a large enough effect in the signal ratio, with a control signal flat, not every such curve was filed as active; the % refers to the signal ratio;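 note: 0% = DMSO basal wells and 100% = rosiglitazone at 2 µM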)
How it was run: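 Cells were plated and held 6–6.5 h at 37 C, then compounds were added as a titration series. After a further 16 h, CCF4 dye was loaded for 2 h at room temperature and emission at 460/530 nm recorded.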

[4] = molecular target: Peroxisome proliferator-activated receptor gamma (Homo sapiens) (UniProt P37231); assay: qHTS assay for small molecule antagonists of peroxisome proliferator-activated receptor gamma signaling (AID 588537; active = well fitted inhibition curve with a large enough effect in the signal ratio, with a control signal flat, not every such curve was filed as active; the % refers to the signal ratio;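 note: reporter cells co-stimulated with 50 nM rosiglitazone agonist during compound treatment; % of control where 0% means no effect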)
How it was run: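 Antagonist-mode β-lactamase reporter screen run as a titration series. HEK293 PPARγ-UAS-bla cells are stimulated with rosiglitazone (50 nM final) for 16 h, then CCF4 is read at 460/530 nm. Data are scaled between DMSO and rosiglitazone and fitted to the Hill equation.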

[5] = qHTS assay for small molecule agonists of the antioxidant response element (ARE) signaling pathway (AID 651741; active = well fitted activation curve with a large enough effect in the signal ratio; the % refers to the signal ratio; note: potency is the fitted concentration of half-maximal effect; for activation: % of control where 0% means no effect)
How it was run: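 Beta-lactamase reporter under ARE control in HepG2 cells, 2,000 per well, was induced by 16 h compound treatment at 37 C. Read-out was fluorescence from LiveBLAzer B/G FRET substrate after 2 h at room temperature.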

[6] = molecular target: Androgen receptor (Homo sapiens) (UniProt P10275); assay: qHTS assay for small molecule agonists of androgen receptor signaling (AID 588515; active = well fitted curve in the direction sought with a large enough effect in the signal ratio, with a control signal flat; the % refers to the signal ratio; note: % is set by controls: 0 for no effect and ±100 for the full control effect); conditions: AR-UAS-bla HEK293, beta-lactamase ratio, agonist 16 h; activation: hits give high values
How it was run: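 Stimulation of an AR-responsive β-lactamase reporter in GripTite HEK293 cells was measured after 16 h compound exposure at 37 °C, via CCF4 fluorescence after 2 h RT. EC50 from Hill fits, normalized to R1881 at 30 nM.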

[7] = molecular target: Glucocorticoid receptor (Homo sapiens) (UniProt P04150); assay: qHTS assay for small molecule agonists of glucocorticoid receptor signaling (AID 588532; active = well fitted curve in the direction sought with a large enough effect in the signal ratio, with a control signal flat; the % refers to the signal ratio;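 note: 100% = dexamethasone at 0.1 µM and 0% = DMSO only wells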); conditions: HeLa MMTV-bla, beta-lactamase ratio, agonist, 18 h; hits give high values; percent of dexamethasone control, DMSO zero
How it was run: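 Quantitative HTS using CellSensor MMTV-bla HeLa cells in charcoal/dextran-treated serum; compounds tested up to 92 uM. After 18 h at 37 C, CCF4 dye reported reporter induction.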

[8] = molecular target: Glucocorticoid receptor (Homo sapiens) (UniProt P04150); assay: qHTS assay for small molecule antagonists of glucocorticoid receptor signaling (AID 588533; active = well fitted inhibition curve with a large enough effect in the signal ratio, with a control signal flat, not every such curve was filed as active; the % refers to the signal ratio;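 note: cells stimulated with 2 nM dexamethasone as agonist; % is set by controls: 0 for no effect and ±100 for the full control effect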)
How it was run: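 Antagonist-mode qHTS: compound titrations added to GRE-bla HeLa cells, then dexamethasone 2 nM final; 18 h, 37 C. CCF4 FRET fluorescence normalized to dexamethasone and DMSO; IC50 from Hill fit.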

[9] = molecular target: Estrogen receptor (Homo sapiens) (UniProt P03372); assay: qHTS assay for small molecule agonists of estrogen receptor alpha signaling (AID 588514);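 note: 0% = vehicle only and 100% = reference agonist; nearly all actives have a fitted effect of over 70% in size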
How it was run: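 Efficacy is expressed against 20 nM 17-beta-estradiol (100%) and DMSO basal (0%); EC50 from Hill equation. Assay: beta-lactamase reporter in ER-alpha-UAS-bla HEK 293 cells, 18 h compound incubation, CCF4 detection.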

Chain of Peroxisome proliferator-activated receptor gamma (Homo sapiens) (P37231 whole entry, looked up): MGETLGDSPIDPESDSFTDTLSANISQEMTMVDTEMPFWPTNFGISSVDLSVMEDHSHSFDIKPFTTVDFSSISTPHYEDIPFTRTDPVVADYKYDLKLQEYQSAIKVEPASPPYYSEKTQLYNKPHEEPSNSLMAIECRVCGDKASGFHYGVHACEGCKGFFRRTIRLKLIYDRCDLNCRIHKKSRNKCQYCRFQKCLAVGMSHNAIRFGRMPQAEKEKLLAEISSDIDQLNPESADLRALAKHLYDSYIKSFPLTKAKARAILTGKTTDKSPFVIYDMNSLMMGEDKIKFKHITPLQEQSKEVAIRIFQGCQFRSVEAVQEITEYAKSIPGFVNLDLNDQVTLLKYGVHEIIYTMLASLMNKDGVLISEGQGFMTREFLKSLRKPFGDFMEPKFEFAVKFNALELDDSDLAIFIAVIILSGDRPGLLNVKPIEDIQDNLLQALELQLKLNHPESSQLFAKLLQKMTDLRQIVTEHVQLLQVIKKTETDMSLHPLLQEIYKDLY
Chain of Estrogen receptor (Homo sapiens) (P03372 whole entry, looked up): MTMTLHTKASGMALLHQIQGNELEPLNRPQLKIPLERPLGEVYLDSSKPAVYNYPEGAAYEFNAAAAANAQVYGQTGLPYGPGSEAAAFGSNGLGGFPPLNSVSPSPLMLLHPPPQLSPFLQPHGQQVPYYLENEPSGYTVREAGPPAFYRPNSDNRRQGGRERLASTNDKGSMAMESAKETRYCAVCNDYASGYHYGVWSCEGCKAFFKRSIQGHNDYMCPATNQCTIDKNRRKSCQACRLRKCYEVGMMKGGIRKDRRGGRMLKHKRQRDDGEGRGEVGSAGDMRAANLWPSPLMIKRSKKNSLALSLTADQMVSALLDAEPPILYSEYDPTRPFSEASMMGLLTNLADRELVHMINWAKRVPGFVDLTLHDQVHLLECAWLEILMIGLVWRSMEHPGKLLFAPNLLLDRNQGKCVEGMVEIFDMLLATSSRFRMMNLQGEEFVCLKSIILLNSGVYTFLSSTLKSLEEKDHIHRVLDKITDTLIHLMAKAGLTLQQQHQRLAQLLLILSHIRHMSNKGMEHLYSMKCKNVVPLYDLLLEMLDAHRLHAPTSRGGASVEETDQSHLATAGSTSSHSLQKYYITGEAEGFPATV
Chain of Androgen receptor (Homo sapiens) (P10275 whole entry, looked up): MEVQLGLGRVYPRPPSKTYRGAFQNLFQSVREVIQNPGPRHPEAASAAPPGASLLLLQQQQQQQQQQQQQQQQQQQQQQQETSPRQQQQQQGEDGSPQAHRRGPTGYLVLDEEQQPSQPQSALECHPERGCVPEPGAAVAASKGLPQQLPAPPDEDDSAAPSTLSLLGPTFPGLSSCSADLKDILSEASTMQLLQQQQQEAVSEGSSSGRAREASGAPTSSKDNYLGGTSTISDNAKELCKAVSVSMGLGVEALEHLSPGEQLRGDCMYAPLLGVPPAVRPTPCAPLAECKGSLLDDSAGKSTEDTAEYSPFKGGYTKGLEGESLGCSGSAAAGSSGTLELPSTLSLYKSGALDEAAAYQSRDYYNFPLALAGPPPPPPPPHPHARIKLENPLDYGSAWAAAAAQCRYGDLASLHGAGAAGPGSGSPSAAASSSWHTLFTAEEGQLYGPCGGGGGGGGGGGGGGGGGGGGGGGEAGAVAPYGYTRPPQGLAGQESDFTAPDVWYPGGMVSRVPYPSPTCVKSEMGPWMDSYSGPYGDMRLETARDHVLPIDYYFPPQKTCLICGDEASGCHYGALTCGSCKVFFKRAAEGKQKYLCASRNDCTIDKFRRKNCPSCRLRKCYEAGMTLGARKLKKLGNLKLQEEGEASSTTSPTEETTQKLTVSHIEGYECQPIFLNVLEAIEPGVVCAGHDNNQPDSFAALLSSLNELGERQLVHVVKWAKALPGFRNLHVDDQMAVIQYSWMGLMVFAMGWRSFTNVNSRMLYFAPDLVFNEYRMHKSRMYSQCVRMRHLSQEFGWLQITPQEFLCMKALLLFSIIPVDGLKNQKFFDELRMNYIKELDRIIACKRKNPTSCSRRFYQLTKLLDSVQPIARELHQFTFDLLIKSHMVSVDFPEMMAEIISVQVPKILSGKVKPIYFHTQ
Chain of Bile acid receptor (Homo sapiens) (Q96RI1 whole entry, looked up): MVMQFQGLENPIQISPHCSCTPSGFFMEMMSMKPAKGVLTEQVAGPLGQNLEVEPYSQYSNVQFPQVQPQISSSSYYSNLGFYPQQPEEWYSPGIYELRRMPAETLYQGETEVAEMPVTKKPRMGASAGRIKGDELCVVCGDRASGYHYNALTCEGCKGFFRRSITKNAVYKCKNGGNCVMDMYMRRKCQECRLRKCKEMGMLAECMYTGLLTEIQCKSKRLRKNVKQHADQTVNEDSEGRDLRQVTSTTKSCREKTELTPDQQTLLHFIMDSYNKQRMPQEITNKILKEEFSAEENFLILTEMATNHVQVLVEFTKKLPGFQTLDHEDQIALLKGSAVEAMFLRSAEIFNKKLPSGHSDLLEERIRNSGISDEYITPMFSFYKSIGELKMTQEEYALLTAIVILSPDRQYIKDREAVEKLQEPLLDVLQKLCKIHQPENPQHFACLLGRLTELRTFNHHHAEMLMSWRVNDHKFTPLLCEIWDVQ
Chain of Glucocorticoid receptor (Homo sapiens) (P04150 whole entry, looked up): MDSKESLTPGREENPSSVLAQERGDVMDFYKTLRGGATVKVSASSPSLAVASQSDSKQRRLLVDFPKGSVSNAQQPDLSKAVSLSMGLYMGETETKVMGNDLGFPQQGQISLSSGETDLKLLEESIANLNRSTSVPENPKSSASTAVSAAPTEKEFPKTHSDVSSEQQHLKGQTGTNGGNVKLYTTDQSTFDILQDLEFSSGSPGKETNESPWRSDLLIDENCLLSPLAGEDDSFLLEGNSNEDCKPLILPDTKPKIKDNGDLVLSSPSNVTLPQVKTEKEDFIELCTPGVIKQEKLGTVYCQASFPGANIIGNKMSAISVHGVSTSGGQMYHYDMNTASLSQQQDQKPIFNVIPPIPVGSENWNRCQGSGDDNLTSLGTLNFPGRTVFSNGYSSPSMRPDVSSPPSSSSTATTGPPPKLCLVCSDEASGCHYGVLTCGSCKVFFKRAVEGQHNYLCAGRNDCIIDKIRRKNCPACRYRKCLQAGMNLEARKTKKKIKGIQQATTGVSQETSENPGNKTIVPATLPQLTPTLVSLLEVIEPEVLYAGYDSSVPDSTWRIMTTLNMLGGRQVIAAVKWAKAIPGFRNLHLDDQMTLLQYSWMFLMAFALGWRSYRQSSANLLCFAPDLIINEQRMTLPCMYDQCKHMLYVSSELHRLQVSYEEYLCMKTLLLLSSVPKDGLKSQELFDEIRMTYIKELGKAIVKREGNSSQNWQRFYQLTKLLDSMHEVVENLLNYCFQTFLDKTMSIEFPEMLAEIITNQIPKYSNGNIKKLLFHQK

CCCCC(CC)COC(=O)c1ccc(C(=O)OCC(CC)CCCC)cc1 (stereo not given)
inactive: outcome [1] | Potency [2] | outcome [3] | Potency [4] | Potency [5]

O=C1NC(=O)C(Cc2ccc(OCCN3COc4ccccc4C3=O)cc2)S1 (stereo not given)
active: Potency [5] 48.6 µM
inactive: activation [6] -3.44% | Potency [2] | activation [7] 5.15% | Potency [8]

C[Si]1(C)O[Si](C)(C)O[Si](C)(C)O[Si](C)(C)O1
inactive: Potency [9] | Potency [4]

Cc1nn(C)c(Oc2ccccc2)c1/C=N/OCc1ccc(C(=O)OC(C)(C)C)cc1
inactive: Potency [9] | Potency [8]

CCCCN(CCCC)CCCCCCN(CCCC)CCCC
inactive: Potency [9] | Potency [4] | Potency [5]

CC1(C)C(=O)N(Br)C(=O)N1Br
inactive: activation [6] -9.37% | Potency [2] | Potency [8] | outcome [3] | Potency [4]

CC(COCC(C)OC(=O)c1ccccc1)OC(=O)c1ccccc1 (stereo not given)
inactive: Potency [2] | activation [7] 5.58% | Potency [8] | outcome [3]

COC(=O)C(C)Oc1ccc(Oc2ncc(C(F)(F)F)cc2Cl)cc1 (stereo not given)
inactive: Potency [9] | Potency [4] | Potency [5]

Cc1ccc(N)c(S(=O)(=O)O)c1
inactive: Potency [2] | activation [7] -5.18% | Potency [8] | outcome [3] | Potency [4]
active: Potency [5] 61.1 µM

O=C(O)c1cc2ccccc2cc1O
inactive: activation [6] -7.51% | outcome [1] | activation [7] 2.47% | Potency [8] | Potency [4]

CCc1c(C(=O)O)c(=O)cnn1-c1ccc(Cl)cc1
inactive: Potency [9] | Potency [8] | outcome [3] | Potency [4] | Potency [5]

CCCCCCCCCCCCCCCCCC#N
inactive: Potency [9] | Potency [8] | Potency [4] | Potency [5]

C=CCCCCCCCCCCCC
inactive: activation [6] -5.69% | outcome [1] | Potency [2] | activation [7] 9.05% | Potency [8] | outcome [3]

C=C(C)C(=O)OCC[N+](C)(C)C
inactive: activation [6] 0.258% | outcome [1] | activation [7] -7.03% | Potency [8] | Potency [4] | Potency [5]

C[Si](C)(Cl)[Si](C)(C)Cl
inactive: activation [6] -5.2% | outcome [3] | Potency [4] | Potency [5]
